Assay results published in paper PMC9838217, “Structure of SALL4 zinc finger domain reveals link between AT-rich DNA binding and Okihiro syndrome”.

These sequences were tested against T1, SALL4 ZFC4 R900W (HT-SELEX) (Mus musculus, UniProt Q8BX22 870-940, R900W) (assay: HT-SELEX; high values mean tight binding). Conditions: protein: recombinant; vector His6-GST; dsDNA, one strand shown.
T1 sequence: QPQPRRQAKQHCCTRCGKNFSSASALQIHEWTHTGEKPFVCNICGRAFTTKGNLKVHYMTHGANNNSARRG
Summary of the method: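 Binding signal is defined as the fold change of each canonical k-mer's read fraction versus the initial random library. Selections used 1 µg of purified recombinant mouse SALL4 zinc finger cluster 4 (residues 870–940) with library DNA (1.5 µg first cycle, 200 ng later) in 100 µl of 10 mM Tris–HCl pH 7.5, 50 mM NaCl, poly(dI-dC) and DTT, for 10 min at room temperature, followed by Ni2+ bead capture, washing and PCR. Up to 6 such cycles were run in triplicate before MiSeq sequencing and 6-mer scanning.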
ATGCCC was tested, and the binding signal was 0.331 ± 0.00967 fold-change vs cycle 0.
With CCTGCG the binding signal was 0.145 ± 0.0224 fold-change vs cycle 0.
With ATCGCC the binding signal was 0.24 ± 0.00657 fold-change vs cycle 0.
Sequence AACGCC has a binding signal of 0.242 ± 0.0243 fold-change vs cycle 0.
Work on CGTGCA yielded a binding signal of 0.286 ± 0.00377 fold-change vs cycle 0.
In the case of GCGGCA, the binding signal is reported as 0.0597 ± 0.00711 fold-change vs cycle 0.
For ACGTGC, the binding signal was 0.314 ± 0.00898 fold-change vs cycle 0.
Work on ACGCGT yielded a binding signal of 0.28 ± 0.0448 fold-change vs cycle 0.
Sequence CCTGCC has a binding signal of 0.172 ± 0.00852 fold-change vs cycle 0.
CCGCGA gave a binding signal of 0.102 ± 0.00288 fold-change vs cycle 0.
GGCCGA showed a binding signal of 0.0868 ± 0.00648 fold-change vs cycle 0.
Work on GCGAGA yielded a binding signal of 0.334 ± 0.0226 fold-change vs cycle 0.
Sequence AGTGCG has a binding signal of 0.276 ± 0.0168 fold-change vs cycle 0.
Work on AGAGGC yielded a binding signal of 0.355 ± 0.0197 fold-change vs cycle 0.
In the case of GAGGCC, the binding signal is reported as 0.158 ± 0.00288 fold-change vs cycle 0.
GGAATA gave a binding signal of 1.41 ± 0.0506 fold-change vs cycle 0.
CGCATC showed a binding signal of 0.304 ± 0.00796 fold-change vs cycle 0.
GACGGC was tested, and the binding signal was 0.105 ± 0.00605 fold-change vs cycle 0.
In the case of CCCCCG, the binding signal is reported as 0.133 ± 0.00946 fold-change vs cycle 0.
Sequence AACGCG has a binding signal of 0.226 ± 0.0175 fold-change vs cycle 0.
For ACAGCG, the binding signal was 0.265 ± 0.00461 fold-change vs cycle 0.
ACGAAT was tested, and the binding signal was 1.26 ± 0.0589 fold-change vs cycle 0.
Work on GAACTA yielded a binding signal of 1.48 ± 0.0646 fold-change vs cycle 0.
AAGCCC gave a binding signal of 0.353 ± 0.015 fold-change vs cycle 0.
Sequence GGCCAC has a binding signal of 0.126 ± 0.019 fold-change vs cycle 0.
ACCGGG gave a binding signal of 0.239 ± 0.0269 fold-change vs cycle 0.
For CTGCAC, the binding signal was 0.345 ± 0.044 fold-change vs cycle 0.
For ACTGGC, the binding signal was 0.318 ± 0.0103 fold-change vs cycle 0.
Work on CAATAG yielded a binding signal of 1.34 ± 0.0439 fold-change vs cycle 0.
With TCCGCA the binding signal was 0.269 ± 0.0199 fold-change vs cycle 0.
Work on CAGCCA yielded a binding signal of 0.309 ± 0.0234 fold-change vs cycle 0.
GGCTGA was tested, and the binding signal was 0.349 ± 0.0304 fold-change vs cycle 0.
Sequence CCCTCG has a binding signal of 0.278 ± 0.0226 fold-change vs cycle 0.
CGCCCG was tested, and the binding signal was 0.0459 ± 0.011 fold-change vs cycle 0.
Work on AGCGGC yielded a binding signal of 0.0644 ± 0.00817 fold-change vs cycle 0.
Sequence ACGGCT has a binding signal of 0.272 ± 0.0156 fold-change vs cycle 0.
Sequence CCACGC has a binding signal of 0.141 ± 0.0119 fold-change vs cycle 0.
For CGGGGA, the binding signal was 0.231 ± 0.0209 fold-change vs cycle 0.
CGCGTC was tested, and the binding signal was 0.112 ± 0.0164 fold-change vs cycle 0.
In the case of CACCCG, the binding signal is reported as 0.244 ± 0.0244 fold-change vs cycle 0.
